The results in this text go back to PubChem BioAssay (Tox21).

Molecules are shown by their SMILES. Records with an inconclusive call do not appear. Values without a mark were called inactive. The call rests on the fitted dose curve; in most records, active means well fitted curve in the direction sought with a large enough effect in the repeat runs; inconclusive means weak or mixed curves; inactive means no such curve, though single readings can be large; an effect the other way counts as inactive or inconclusive.
On the % scale 0 is the no-effect control and ±100 the full control effect.

One assay in a line: qHTS assay to identify small molecule agonists of the sonic hedgehog signaling (Shh) pathway - cell viability counter screen (AID 1259366). Further: nearly all actives have a fitted effect of over 50% in size. As to conditions: NIH/3T3 Gli1-Luc viability, CellTiter-Fluor, 24 h; series mostly up to 92.4 µM; viability change, negative = cytotoxic: at the top concentration. Put shortly:
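Viability measured fluorometrically (CellTiter-Fluor, 1hr, 37C) in 3T3 Gli1-Luc reporter cells after 23hr compound exposure within a 24hr incubation at 37C/5% CO2.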
For `CC(C)c1ccccc1`, the “viability change, negative = cytotoxic” value is 0.447%. Same read-out and setting: with `CC(C)CCCCCCc1ccc(OCCOCCO)cc1` the figure was 10.1%; with `Cc1ccsc1C(=CCCN1CCC[C@@H](C(=O)O)C1)c1sccc1C`, -4.31% [at 42.5 µM]; with `Cc1ncc(CO)c(CN)c1O`, 5.61% [at 42.5 µM].

For the molecule `CC(CNC1CCCCC1)OC(=O)c1ccccc1` (centres undefined), the “viability change, negative = cytotoxic” value was -0.352% [at 42.5 µM].

Take `COc1ccc(S(=O)(=O)Nc2nnc(CC(C)C)s2)cc1`: the “viability change, negative = cytotoxic” value was 0.6% [at 42.5 µM]. The same measure, in the same setting: with `CO[C@@]1(NC(=O)CSCC#N)C(=O)N2C(C(=O)O)=C(CSc3nnnn3C)CS[C@@H]21` the figure was 4.68% [at 42.5 µM]; with `C[C@@H]1CN(c2c(F)c(F)c3c(=O)c(C(=O)O)cn(C4CC4)c3c2F)C[C@H](C)N1`, 6.74% [at 19 µM]; with `CC(=O)N(CC(O)CN(C(C)=O)c1c(I)c(C(=O)NCC(O)CO)c(I)c(C(=O)NCC(O)CO)c1I)c1c(I)c(C(=O)NCC(O)CO)c(I)c(C(=O)NCC(O)CO)c1I` (centres undefined), -5.82% [at 42.5 µM]. Still for that read-out and setting: with `CC(C)(C)c1cccc(O)c1` the figure was -0.151%.

As to `C[C@@H](N)C(=O)O`, the “viability change, negative = cytotoxic” value was 3.98% [at 42.5 µM]. Still for that read-out and setting: with `CCC(=O)O[C@]1(C(=O)SCF)[C@H](C)C[C@H]2[C@@H]3C[C@H](F)C4=CC(=O)C=C[C@]4(C)[C@@]3(F)[C@@H](O)C[C@@]21C` the figure was 2.41% [at 42.5 µM]. Still for that read-out and setting: with `Cc1c(C(=O)NCCO)[n+](=O)c2ccccc2n1[O-]` the figure was -3.18% [at 42.5 µM]; with `C=Cc1ccccc1`, -2.62%. The same measure, in the same setting: with `CCCNC(C)C(=O)Nc1c(C)csc1C(=O)OC` (centres undefined) the figure was 0.353% [at 42.5 µM]. In the case of `CCN(CC)CCNC(=O)COc1ccc(Cl)cc1`, the “viability change, negative = cytotoxic” value was 0.768% [at 42.5 µM]. The same measure, in the same setting: with `CC(=O)OC(C)OC(C)=O` the figure was 8.04%; with `CN(C)Cc1ccccc1`, 2.26%. Take `O=c1oc2c(O)c(O)cc3c(=O)oc4c(O)c(O)cc1c4c23`: the viability change, negative = cytotoxic was -17.2% [at 19 µM]. On the same count and under the same terms, with `Cc1cc(S(=O)(=O)O)c(N)cc1Cl` the figure was 1.04%.

Turning to `O=c1[nH]c(=O)n([C@H]2C[C@H](O)[C@@H](CO)O2)cc1C(F)(F)F`, the “viability change, negative = cytotoxic” value is -1.99% [at 42.5 µM].

Regarding `Nc1cccc(S(=O)(=O)O)c1`, the “viability change, negative = cytotoxic” value is 7.32%. The same measure, in the same setting: with `FC(F)(F)C(F)(F)C(F)(F)C(F)(F)C(F)(F)C(F)(F)C(F)(F)C(F)(F)Br` the figure was 0.0294% [at 42.5 µM]; with `N#CSCC(=O)O`, 1.82% [at 42.5 µM]; with `CCCC(CCC)(C(=O)OCC)C(=O)OCC`, -1.39% [at 42.5 µM]. `CC(Oc1c(Cl)cccc1Cl)C1=NCCN1` (centres undefined): the “viability change, negative = cytotoxic” value is -0.95% [at 42.5 µM]. Still for that read-out and setting: with `OCCN(CCO)c1ccccc1` the figure was -3.16%; with `CCN(CC)CC1CCCCN1CC(=O)N1c2ccccc2C(=O)Nc2cccnc21` (centres undefined), -7.5% [at 42.5 µM]; with `COC(C)CCO` (centres undefined), 5.02%. The same measure, in the same setting: with `COC(=O)C(C)O` (centres undefined) the figure was 5.02%; with `CN1CCN(N)CC1`, -0.491% [at 42.5 µM]; with `CN1CCN(C2=Nc3cc(F)ccc3Cc3ccccc32)CC1`, -19.4% [at 42.5 µM].

Take `CC1(O)CSC(C)(O)CS1` (centres undefined): the “viability change, negative = cytotoxic” value was 11.6%.

Another assay is described as follows: qHTS assay to identify small molecule antagonists of the sonic hedgehog signaling (Shh) pathway - cell viability counter screen (AID 1259367). Further: nearly all actives have a fitted effect of over 55% in size. As to conditions: NIH/3T3 Gli1-Luc viability, CellTiter-Fluor, 24 h; series mostly up to 92.4 µM; viability change, negative = cytotoxic: at the top concentration. Put shortly:
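NIH/3T3-derived Gli1-Luc reporter cells, 2,000/well, plated 4 hr before compound addition, then stimulated with conditioned medium for 24 hr at 37C. Viability measured in the same wells by CellTiter-Fluor fluorescence, reagent added at 23 hr for 1 hr.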
(qHTS replaces the single test concentration by a dilution series.)
Turning to `CC(C)c1ccccc1`, the “viability change, negative = cytotoxic” value is -10.4%.

For the molecule `CC(C)CCCCCCc1ccc(OCCOCCO)cc1`, the “viability change, negative = cytotoxic” value was -5.13%. Same read-out and setting: with `Cc1ccsc1C(=CCCN1CCC[C@@H](C(=O)O)C1)c1sccc1C` the figure was -6.97% [at 42.5 µM]; with `Cc1ncc(CO)c(CN)c1O`, -1.04% [at 42.5 µM]; with `CC(CNC1CCCCC1)OC(=O)c1ccccc1` (centres undefined), 1.05% [at 42.5 µM].

As to `COc1ccc(S(=O)(=O)Nc2nnc(CC(C)C)s2)cc1`, the “viability change, negative = cytotoxic” value was 0.982% [at 42.5 µM].

For the molecule `Cn1cnc2c(F)c(Nc3ccc(Br)cc3Cl)c(C(=O)NOCCO)cc21`, the “viability change, negative = cytotoxic” value is -23% [at 42.5 µM].

As to `CO[C@@]1(NC(=O)CSCC#N)C(=O)N2C(C(=O)O)=C(CSc3nnnn3C)CS[C@@H]21`, the “viability change, negative = cytotoxic” value was 4.46% [at 42.5 µM]. On to `CC(=O)N(CC(O)CN(C(C)=O)c1c(I)c(C(=O)NCC(O)CO)c(I)c(C(=O)NCC(O)CO)c1I)c1c(I)c(C(=O)NCC(O)CO)c(I)c(C(=O)NCC(O)CO)c1I` (centres undefined), for which the “viability change, negative = cytotoxic” value is 2.36% [at 42.5 µM]. Take `CC(C)(C)c1cccc(O)c1`: the “viability change, negative = cytotoxic” value is -2.02%. Same read-out and setting: with `C[C@@H](N)C(=O)O` the figure was -1.35% [at 42.5 µM]; with `CCC(=O)O[C@]1(C(=O)SCF)[C@H](C)C[C@H]2[C@@H]3C[C@H](F)C4=CC(=O)C=C[C@]4(C)[C@@]3(F)[C@@H](O)C[C@@]21C`, -5.01% [at 42.5 µM]; with `Cc1c(C(=O)NCCO)[n+](=O)c2ccccc2n1[O-]`, 0.92% [at 42.5 µM]. The same measure, in the same setting: with `C=Cc1ccccc1` the figure was 4.56%; with `CCCNC(C)C(=O)Nc1c(C)csc1C(=O)OC` (centres undefined), -0.604% [at 42.5 µM]. The same measure, in the same setting: with `CCN(CC)CCNC(=O)COc1ccc(Cl)cc1` the figure was -6.94% [at 42.5 µM]. As to `CC(=O)OC(C)OC(C)=O`, the “viability change, negative = cytotoxic” value is 0.222%. On the same count and under the same terms, with `O=c1oc2c(O)c(O)cc3c(=O)oc4c(O)c(O)cc1c4c23` the figure was 1.3% [at 19 µM].

For `Cc1cc(S(=O)(=O)O)c(N)cc1Cl`, the “viability change, negative = cytotoxic” value was -3.52%. Still for that read-out and setting: with `O=c1[nH]c(=O)n([C@H]2C[C@H](O)[C@@H](CO)O2)cc1C(F)(F)F` the figure was -1.5% [at 42.5 µM]; with `FC(F)(F)C(F)(F)C(F)(F)C(F)(F)C(F)(F)C(F)(F)C(F)(F)C(F)(F)Br`, 1.3% [at 42.5 µM]. The same measure, in the same setting: with `N#CSCC(=O)O` the figure was 5.05% [at 42.5 µM]. Same read-out and setting: with `CCCC(CCC)(C(=O)OCC)C(=O)OCC` the figure was -1.98% [at 42.5 µM]; with `CC(Oc1c(Cl)cccc1Cl)C1=NCCN1` (centres undefined), -24.7% [at 42.5 µM]. Turning to `CC1=C(CC(=O)O)c2cc(F)ccc2/C1=C\c1ccc(S(C)(=O)=O)cc1`, the “viability change, negative = cytotoxic” value was -23.5% [at 42.5 µM].

Turning to `CCN(CC)CC1CCCCN1CC(=O)N1c2ccccc2C(=O)Nc2cccnc21` (centres undefined), the “viability change, negative = cytotoxic” value was -11.5% [at 42.5 µM]. Same read-out and setting: with `COC(C)CCO` (centres undefined) the figure was -0.951%; with `COC(=O)C(C)O` (centres undefined), 0.122%. Consider `CN1CCN(N)CC1`, for which the “viability change, negative = cytotoxic” value is 6.55% [at 42.5 µM].

As for `CN1CCN(C2=Nc3cc(F)ccc3Cc3ccccc32)CC1`, the “viability change, negative = cytotoxic” value was -16.4% [at 42.5 µM].

With `CC1(O)CSC(C)(O)CS1` (centres undefined), the “viability change, negative = cytotoxic” value is 2.26%.
